Shown are actives, neighbours in structure and some others; about 5.8% of the full set was active somewhere.
RORgamma inh = inhibitors of mouse ROR gamma transcriptional activity; P51450; Drosophila S2 Gal4-RORgamma UAS-luciferase reporter, 20 h; Potency, µM (series often up to 53.6 µM), inactives show top-dose activity change, negative = inhibition, hits mostly inhibitors; actives 5.4% (n = 310,000); further: potency means the concentration at half of the fitted maximal effect; on the % scale 0 is the no-effect control and ±100 the full control effect; nearly all actives have a fitted effect of over 60% in size
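Schneider cells (Drosophila), stable Gal4 DBD–ROR gamma + UAS-luc; 1 hr cmpd preincubation; Cu2+ induction 700 uM final; 20 hr ambient; luminescence.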
Gal4-VP16 FLuc = inhibits Gal4-VP16 luciferase reporter, ROR gamma counter-screen. Drosophila S2 Gal4-VP16 UAS-luciferase, luminescence, 20 h. Potency, µM (doses to about 53.6 µM), for the others: at the top dose activity, negative = inhibition, hits mostly inhibitors. actives 3.5% (n = 310,000). AID 2546;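 further: Gal4-VP16 expression switched on by copper sulfate through the metallothionein promoter; potency means the concentration at half of the fitted maximal effect; on the % scale 0 is the no-effect control and ±100 the full control effect; nearly all actives have a fitted effect of over 50% in size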
TRPV1 agonist = human TRPV1 agonism; activation, % at 8.33 µM; Q8NER1; actives 0.19% (n = 320,000); TRPV1-expressing cells, Fluo-8 calcium influx, agonist mode; in the data active means activation above about 80%; inconclusive means between about 30% and that limit; further: 0% is about no effect
Target sequence (Q8NER1 whole entry, looked up): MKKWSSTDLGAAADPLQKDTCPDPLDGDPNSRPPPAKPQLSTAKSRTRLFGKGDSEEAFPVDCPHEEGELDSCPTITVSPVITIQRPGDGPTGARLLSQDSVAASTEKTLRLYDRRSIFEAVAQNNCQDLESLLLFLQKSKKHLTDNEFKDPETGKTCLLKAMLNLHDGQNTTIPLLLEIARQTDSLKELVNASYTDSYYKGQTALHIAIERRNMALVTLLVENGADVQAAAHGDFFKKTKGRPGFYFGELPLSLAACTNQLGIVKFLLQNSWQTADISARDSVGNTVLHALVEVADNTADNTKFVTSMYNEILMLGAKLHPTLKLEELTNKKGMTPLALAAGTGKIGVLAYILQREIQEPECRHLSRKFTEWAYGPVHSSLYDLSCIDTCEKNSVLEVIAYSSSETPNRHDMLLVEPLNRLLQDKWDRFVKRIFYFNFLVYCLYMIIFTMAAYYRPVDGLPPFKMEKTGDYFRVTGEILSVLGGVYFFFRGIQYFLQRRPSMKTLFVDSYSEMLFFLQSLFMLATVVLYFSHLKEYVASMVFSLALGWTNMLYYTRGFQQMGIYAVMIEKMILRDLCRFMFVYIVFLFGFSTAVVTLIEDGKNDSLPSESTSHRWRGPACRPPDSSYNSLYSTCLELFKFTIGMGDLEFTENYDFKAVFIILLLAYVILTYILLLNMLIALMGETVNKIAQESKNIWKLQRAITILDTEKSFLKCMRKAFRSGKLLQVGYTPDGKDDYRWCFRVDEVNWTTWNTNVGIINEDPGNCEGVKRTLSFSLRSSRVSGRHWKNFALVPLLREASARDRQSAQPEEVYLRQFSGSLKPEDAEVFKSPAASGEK
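TRPV1-expressing cells were cultured overnight at 35.5C and loaded with Fluo-8 calcium dye for 40 to 90 min at room temperature. After a 10 s baseline, compound was added and calcium influx was read kinetically for 3 min (ex 480/em 520 nm).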
uPA generation = cell surface uPA generation inhibition | Potency, µM (top dose mostly 38.3 µM), inactives show top-dose activity change, negative = inhibition, most hits filed as inhibitors | actives 0.31% (n = 330,000) | cell surface uPA generation assay, qHTS; active means well fitted inhibition curve with a large enough effect; inconclusive means small, poorly fitted or top-dose-only effect; inactive means no such curve, though single readings can be large or run the other way; tested in mouse RAW 264.7 cells; further: potency means the concentration at half of the fitted maximal effect; on the % scale 0 is the no-effect control and ±100 the full control effect; nearly all actives have a fitted effect of over 55% in size
TRPV1 potentiator = human TRPV1 potentiation; Q8NER1; TRPV1-expressing cells, Fluo-8 calcium influx, capsaicin EC20 potentiation; potentiation, % at 8.33 µM; actives 0.02% (n = 320,000); AID 540277; in the data active means potentiation above about 80%; inconclusive means between about 30% and that limit; further: 0% is about no effect
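Fluo-8 calcium influx in TRPV1-expressing cells, kinetic read (ex 480/em 520 nm). Compound added and read 3 min for agonist activity, followed by capsaicin at EC20 final and 2 min further read for enhancement.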
Active calls of the source: *; ? = inconclusive; . = not tested or not shown; [ ] = remark or other dose. Unless noted, the call rests on the fitted dose curve; in most records, active means well fitted curve in the direction sought with a large enough effect; inconclusive means small, poorly fitted or top-dose-only effect, or another doubt; inactive means no such curve, though single readings can be large; an effect the other way counts as inactive or inconclusive.

SMILES	RORgamma inh	Gal4-VP16 FLuc	TRPV1 agonist	uPA generation	TRPV1 potentiator
COc1nccnc1NS(=O)(=O)c1ccc(NC(=S)NC(=O)/C=C/c2ccccc2)cc1	-9%	?	4	-6%	-12
Cc1cc(OCC(=O)N2CCOCC2)ccc1NC(=O)c1ccccc1C	10µM*	?	0	-12%	-13
S=C1NC2(CCCCC2)Cc2ccccc21	1.1µM*	?	9	-4%	-18
O=C(NCCC(=O)N1CCCCC1)c1ccccc1Cl	1%	3%	-3	3%	17
c1ccc(C(c2ccccc2)N2CCN(c3nc4ccccc4n4cnnc34)CC2)cc1	-91%	13µM*	-5	-10%	6
Cc1nnc(SCc2cnc(-c3ccc(C(C)C)cc3)s2)n1C	10µM*	11µM*	-1	-1%	9
N#Cc1cnc(SCC(=O)NNC(=O)COc2cccc3ccccc23)nc1N	-4%[10 µM]	-10%	5	0%	7
CCN(CC)CCCNc1nc2cc(OC)c(OC)cc2c2nc(-c3ccccc3)nn12	10µM*	?	0	-2%	0
O=S(=O)(c1ccc(NC(=S)N/N=C/c2c3ccccc3cc3ccccc23)cc1)N1CCOCC1	?	7.1µM*	0	?	10
O=C(CSc1nnc(CNc2ccc(Cl)cc2)o1)Nc1nc2ccccc2s1	14µM*	?	-3	-1%	7
COc1ccc(C(=O)O)cc1S(=O)(=O)NCc1ccccn1	-1%	-4%	-2	5%	-1
CCOC(=O)CNC(=S)N(Cc1ccccc1F)C1CCCCC1	11µM*	-6%	9	0%	-8
COc1cc(OC)c2c(=O)c(-c3ccccc3)c(C)oc2c1OC	26%	0%	.	.	.
CCC(C)C(NC(=O)c1ccc(Cl)cc1Cl)C(=O)O (stereo unspecified)	3%	0%	1	3%	-6
O=[N+]([O-])c1ccc(/C=N/NC(=S)Nc2ccccc2C(F)(F)F)o1	11µM*	?	0	2%	-4
CC1=CC(C)(C)Nc2ccc(OC(=O)CCN3C(=O)c4ccccc4C3=O)cc21	?	5.6µM*	-2	-14%	-5
COc1ccc(CCNCC(O)COc2cccc(Br)c2)cc1 (stereo unspecified)	0%	-13%	12	0%	-4
COc1ccc(-n2c(-c3ccccc3)nc(=S)c3c2CCCC3)cc1	14µM*	?	-2	-4%	7
O=C(NC(=S)Nc1cccc(Cl)c1N1CCCCC1)c1cccs1	0.71µM*	?	?	.	-6
CC(C)(C)NC(=S)NNC(=O)c1ccncc1	1.1µM*	18µM*	3	-7%	0
COc1cc(C(C)C)c2c(c1)S(=O)(=O)N(COc1cc(=O)n3cccc(OCCN4CCCCC4)c3n1)C2=O	-30%	?	.	.	.
CN(C)c1ccc(N=NS(=O)(=O)O)cc1	-6%	0%	.	.	.
CCOC(=O)c1c(-c2ccc(OC)cc2)csc1/N=C/N(C)C	7%	0%	5	-7%	-10
Cc1ccc(C(=O)NCC(=O)Nc2ccccc2C(F)(F)F)cc1	5%	-2%	-1	9%	?
Cn1c(=O)c2c(nc(NCc3ccco3)n2Cc2ccccc2Cl)n(C)c1=O	-35%	4.5µM*	-2	-9%	1
SMILES	RORgamma inh	Gal4-VP16 FLuc	TRPV1 agonist	uPA generation	TRPV1 potentiator
CC(Sc1nc2ccccc2s1)C(=O)Nc1nnc(C(C)C)s1 (stereo unspecified)	2.8µM*	?	26	-3%	7
O=C(NC(=S)N1CCN(c2ccccn2)CC1)c1ccco1	0.18µM*	3.2µM*	-1	2%	12
COc1cc2[nH]c(=S)nc(NCc3cccnc3)c2cc1OC	1%	-6%	-2	2%	?
O=C(Nc1ncc(Cc2cc(Cl)ccc2Cl)s1)c1ccc([N+](=O)[O-])cc1	1µM*	4.5µM*	.	2%	.
C/C(=N\Nc1cc(-c2ccccc2)nc(-c2ccccc2)n1)c1ccc(O)c(C)c1	8.9µM*	13µM*	-5	2%	-52
Cc1c(NC(=O)C(C)OC(=O)c2cccc(S(=O)(=O)N3CCOCC3)c2)c(=O)n(-c2ccccc2)n1C (stereo unspecified)	8%	-2%	6	-1%	-4
CCC1(CC)Cc2ccccc2-c2nc(CN(C)C)[nH]c(=O)c21	6.3µM*	7.1µM*	?	-2%	-11
CC(C)Cn1c(-c2ccco2)n[nH]c1=S	10µM*	?	-9	.	10
O=C(/C(=C(\O)c1ccccc1)c1ncc[nH]1)c1ccccc1	13µM*	?	-6	1%	3
CN(C1CCCCC1)S(=O)(=O)c1ccc(NC(=S)NC(=O)c2cccs2)cc1	5.6µM*	?	1	.	-13
O=C(NNC(=S)NC(=O)c1cccnc1)c1ccc(F)cc1	16µM*	?	-1	1%	-3
CC(C)c1ccc(/C=C2\SC(N3CCOCC3)=NC2=O)cc1	34%	12%	?	-6%	3
COC(CN1C(=O)C(=O)/C(=C(/O)c2ccccc2)C1c1ccccn1)OC (stereo unspecified)	9%	-12%	0	-3%	-1
CCc1ccc(-n2c(SCC(=O)c3ccc4c(c3)NC(=O)CO4)nc3ccccc3c2=O)cc1	2.5µM*	-1%	-1	9%	-4
S=C(N/N=C/c1ccc(Br)cc1)N1CCCCC1	1.4µM*	0.89µM*	?	-1%	-24
CCOC(=O)[C@H]1[C@H]2COc3ccc(OC)cc3[C@@H]2N2C(=O)c3ccccc3NC(=O)[C@@]12C	.	.	100*	0%	-7
Cc1cc(-c2ccc(C)c(S(=O)(=O)Nc3cc(C)on3)c2)on1	-19%	-6%	1	6%	22
COc1ccc(C(=O)C2CCCN(C(=O)c3ccc4cc[nH]c4c3)C2)c(C)c1 (stereo unspecified)	18%	-2%	6	18%	7
O=C(c1cc(C(F)(F)F)cc(C(F)(F)F)c1)N1CCC2(CC1)CN(c1ccccn1)C2	-38%	16µM*	.	.	.
O=C(NC(=S)N1CCCC1)c1ccc(Cl)cc1	11%	14%	-1	1%	?
S=C(NC1CCCCC1)NC1CCCCC1	2.8µM*	?	.	.	.
Cc1c(NC2=CC(=O)CCC2)c(=O)n(-c2ccccc2)n1C	-27%	-1%	-3	-2%	7
COc1ccc(NC(=S)N(CCCN2CCC(C)CC2)Cc2cccs2)cc1Cl	11µM*	-2%[10 µM]	1	-9%	2
COc1ccc2nc(NNC(=O)C3COc4ccccc4O3)sc2c1 (stereo unspecified)	2.8µM*	?	-1	-2%	5
CC1(C)CC(=S)Nc2ccccc2S1	2.8µM*	5µM*	-3	-3%	6
Cc1noc2ncnc(SCc3ccc(C(F)(F)F)cc3)c12	?	-7%	13	-3%	-13
